The subject of this test is Pseudogymnoascus destructans 20631-21. Kind of test: growth activity index (DuctApe, 0 = no growth, 9 = maximal growth) (index 0-9); higher = more fungal growth (less inhibition), active = 0 or less; extreme values may be limits of the assay. The settings on record: temperature: 13 °C, YPD.
[1] abbreviates: concentration level (1-4, increasing; Biolog proprietary): 1.
[2] abbreviates: concentration level (1-4, increasing; Biolog proprietary): 2.
Setting [3] is: concentration level (1-4, increasing; Biolog proprietary): 3.
Setting [4] is: concentration level (1-4, increasing; Biolog proprietary): 4.

Values without a mark were called inactive.
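Note: biolog Phenotype Microarray plates PM21–25, OD595 followed daily over 11 days, growth curves converted to index, mean of two independent experiments.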

Take `C[n+]1ccc(-c2cc[n+](C)cc2)cc1` [Methyl viologen] (Biolog plate: PM24): the growth activity index was 1 under setting [1], 0 (active) under setting [2], 0.333 under setting [3] and 0.667 under setting [4].

Regarding `O=[Se]([O-])[O-].[Na+].[Na+]` [Sodium Selenite] (Biolog plate: PM21), the growth activity index runs as follows: under setting [1], 6; under setting [2], 5.25; under setting [3], 6; under setting [4], 4.75.

Turning to `[N-]=[N+]=[N-]` [Sodium Azide] (Biolog plate: PM23), the growth activity index was 2.67 under setting [1], 1 under setting [2], 0 (active) under setting [3] and 0.333 under setting [4].
